Screening results from PubChem.
M1 PAM parental – M1 PAM counterscreen hit in parental CHO-K1 cells. ATP EC20, Fluo-8 calcium fluorescence; 0% at ATP EC20, 100% at ATP max. activation, % at 3 µM. 0.02% of 360,000 active;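 active = activation above the run cutoff, the mean activation of all test compounds plus 3 SD, cut at about 40% in these data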;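 note: peak over basal fluorescence ratio in a 140 s read after ATP addition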
M1 PAM – potentiates human M1 receptor response to acetylcholine; activation, % at 3 µM; P11229; AID 588819; 0.088% of 360,000 active; CHO-K1 hM1, Fluo-8 calcium fluorescence, ACh EC20; 0% = ACh EC20, 100% = maximal ACh; in the data active = activation above about 19%, passing the limit was not always enough
Target sequence (P11229 whole entry, looked up): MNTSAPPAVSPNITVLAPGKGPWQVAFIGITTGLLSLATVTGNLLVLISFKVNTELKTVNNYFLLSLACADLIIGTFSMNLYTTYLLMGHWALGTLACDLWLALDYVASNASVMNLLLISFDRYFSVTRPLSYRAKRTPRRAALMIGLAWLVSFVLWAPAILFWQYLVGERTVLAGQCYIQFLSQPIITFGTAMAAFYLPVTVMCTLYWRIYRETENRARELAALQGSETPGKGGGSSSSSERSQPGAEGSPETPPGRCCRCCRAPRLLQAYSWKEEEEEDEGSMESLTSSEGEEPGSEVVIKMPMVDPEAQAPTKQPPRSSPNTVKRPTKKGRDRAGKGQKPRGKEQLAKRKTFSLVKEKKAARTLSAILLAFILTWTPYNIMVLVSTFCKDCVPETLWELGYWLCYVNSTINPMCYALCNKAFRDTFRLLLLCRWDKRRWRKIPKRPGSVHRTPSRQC
CHO-K1 Ca antag – nonselective inhibitor or artifact in parental CHO-K1 cells | ATP-induced calcium, Fluo-8 fluorescence | inhibition, % at 3 µM | 0.6% of 360,000 active | AID 602250;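 active = inhibition above a per-plate cutoff, the plate's mean sample inhibition plus 3 SD, cut at about 24% in these data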;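 note: 0% = DMSO plus EC80 ATP and 100% = DMSO alone without ATP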
CHRM1 agonist – human M1 muscarinic receptor agonism. 0.33% of 360,000 active. CHO-K1 hM1, Fluo-8 calcium fluorescence, agonist mode; 0% DMSO, 100% acetylcholine EC100. activation, % at 3 µM. P11229. AID 588814;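 active = activation above the run's mean compound activation plus 3 SD, cut at about 16% in these data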;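 note: peak over basal fluorescence ratio within a 140 s kinetic read after compound addition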
CHRM1 antagonist – antagonists of human M1 muscarinic receptor; 1.3% of 360,000 active; CHO-K1 hM1, Fluo-8 calcium fluorescence, ACh EC80 antagonist; P11229; inhibition, % at 3 µM; AID 588852;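 active = percent inhibition above its own plate's cutoff, namely the mean of that plate's compound wells plus 3 SD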;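 note: peak over basal fluorescence ratio during 140 s after agonist addition; 0% = ACh EC80 plus DMSO and 100% = DMSO alone without agonist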
M1 ag parental – counter-screen for M1 agonists: effect in parental CHO-K1 cells | Fluo-8 calcium fluorescence; scaled to maximal ATP response, vehicle zero | activation, % at 3 µM | 0.48% of 360,000 active; in the data active = activation above about 15%;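 note: untransfected CHO-K1 host cells lacking M1 receptor as counterscreen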
An asterisk follows results filed as active. A selection: hits, their analogues and other compounds. The true share with any hit is near 2.3%.

`CCn1c(N2CCN(C(c3ccccc3)c3ccccc3)CC2)nc2c1c(=O)[nH]c(=O)n2C` gave M1 PAM parental 8.2, M1 PAM 9.6, CHO-K1 Ca antag -8.2, CHRM1 agonist -1.2, CHRM1 antagonist -7.5 and M1 ag parental 0.7.
For C[C@@H](CN1CCC[C@H]1CN1C(N)=NC[C@@H]1Cc1ccccc1)N1C[C@@H](Cc2ccccc2)N(CCc2ccc(Cl)c(Cl)c2)C1=N the results were M1 PAM parental 5.9, M1 PAM -29.3, CHO-K1 Ca antag 4.8, CHRM1 agonist -7.8, CHRM1 antagonist 68.0* and M1 ag parental -0.5.
`CCOC(=O)c1ccc(S(=O)(=O)Nc2cc(S(=O)(=O)Nc3ccc(OC)cc3)ccc2O)cc1` gave M1 PAM parental 22.7, M1 PAM 3.2, CHO-K1 Ca antag -16.5, CHRM1 agonist -2.7, CHRM1 antagonist -10.9 and M1 ag parental 0.2.
Screening CC(OC(=O)c1ccc(Cl)nc1)C(=O)Nc1ccc(S(=O)(=O)N2CCCC2)cc1 (stereo not drawn) returned M1 PAM parental -8.0, M1 PAM -24.8, CHO-K1 Ca antag -3.2, CHRM1 agonist -7.1, CHRM1 antagonist 36.4* and M1 ag parental 1.0.
`COCCN(C(=O)c1ccco1)C(C(=O)NC1CCCC1)c1cccs1` (stereo not drawn) gave M1 PAM parental -6.3, M1 PAM 2.6, CHO-K1 Ca antag 24.7*, CHRM1 agonist -2.7, CHRM1 antagonist -1.9 and M1 ag parental -0.1.
Nc1nc(N2CCCCC2)nc2ccccc12 was read as M1 PAM parental -6.7, M1 PAM -10.3, CHO-K1 Ca antag 10.4, CHRM1 agonist -4.5, CHRM1 antagonist 25.8 and M1 ag parental -0.2.
Screening CC(Oc1ccc(F)cc1)c1ccnc2nc(/N=C/N(C)C)nn12 (stereo not drawn) returned M1 PAM parental -11.2, M1 PAM -5.1, CHO-K1 Ca antag 1.2, CHRM1 agonist -10.7, CHRM1 antagonist 7.8 and M1 ag parental -0.3.
Screening CC(C)=CCCC(C)NC(=O)NC1CCCCC1 (stereo not drawn) returned M1 PAM parental -8.6, M1 PAM 1.6, CHO-K1 Ca antag 24.6*, CHRM1 agonist -3.4 and M1 ag parental -0.4.
Cc1ccc(SCC(=O)OCC(=O)N(C)CC(=O)Nc2ccc(F)cc2)cc1C was read as M1 PAM parental 18.3, M1 PAM 7.0, CHO-K1 Ca antag -15.6, CHRM1 agonist 32.5*, CHRM1 antagonist -7.4 and M1 ag parental 45.6*.
Screening O=c1cc2oc3cc(O)c(O)cc3c(-c3ccccc3O)c-2cc1O returned M1 PAM parental 1.8, M1 PAM -9.8, CHO-K1 Ca antag -1.1, CHRM1 agonist 26.3*, CHRM1 antagonist 9.7 and M1 ag parental 10.8.
Cc1cc2oc(C(=O)Nc3ccc(S(N)(=O)=O)cc3)c(C)c2cc1Cl was read as M1 PAM parental -10.6, M1 PAM -6.5, CHO-K1 Ca antag 27.9*, CHRM1 agonist -2.6, CHRM1 antagonist 1.7 and M1 ag parental -0.6.
Screening CC(OC(=O)CNC(=O)c1ccc2ccccc2c1)C(=O)NC1CCCCC1C (stereo not drawn) returned M1 PAM parental 16.1, M1 PAM 4.5, CHO-K1 Ca antag 7.5, CHRM1 agonist 1.3, CHRM1 antagonist -9.3 and M1 ag parental 17.6*.
Screening O=C(COc1ccccc1)N1c2ccccc2Sc2ccccc21 returned M1 PAM parental 21.7, M1 PAM -16.0, CHO-K1 Ca antag -11.6, CHRM1 agonist -9.1, CHRM1 antagonist 15.0 and M1 ag parental 1.9.
For COc1ccc(Cn2c(=O)[nH]c3cc(OC)c(OC)cc3c2=O)cc1 the results were M1 PAM parental 4.1, M1 PAM -4.3, CHO-K1 Ca antag -3.9, CHRM1 agonist -0.8, CHRM1 antagonist 9.0 and M1 ag parental 5.9.
Screening Nc1nc(Nc2ccccc2F)nc(N2CCOCC2)c1[N+](=O)[O-] returned M1 PAM parental 8.9, M1 PAM 8.7, CHO-K1 Ca antag 4.8, CHRM1 agonist -4.3, CHRM1 antagonist -7.0 and M1 ag parental 18.2*.
`CC1(c2ccccc2)NC(=O)N(CC(=O)Nc2ccccc2N2CCCC2)C1=O` (stereo not drawn) gave M1 PAM parental -30.4, M1 PAM 8.0, CHO-K1 Ca antag 12.7, CHRM1 agonist 16.2*, CHRM1 antagonist -2.3 and M1 ag parental 3.2.
S=C(NCCc1ccncc1)Nc1cccc2ccccc12 was read as M1 PAM parental -17.9, M1 PAM -6.5, CHO-K1 Ca antag 26.6*, CHRM1 agonist -4.3, CHRM1 antagonist 4.8 and M1 ag parental -0.1.
